# From PubChem BioAssay
# TDP1 inh: qHTS Assay for Inhibitors of Tyrosyl-DNA Phosphodiesterase (TDP1) | 350,000 tested, 0.28% active | Tyrosyl-DNA phosphodiesterase 1 (Homo sapiens), Q9NUW8 | recombinant TDP1, AlphaScreen DNA substrate cleavage | Potency, µM (titrated, usually from 130 µM), actives largely listed as inhibitors; further: nearly all actives have a fitted effect of over 40% in size
#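 Here, a 5' biotin and 3' phosphotyrosine-FITC DNA oligonucleotide reports Tdp1 activity: intact substrate bridges AlphaScreen beads, while cleavage leaves a 3' phosphate and drops signal. All incubations at room temperature.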
# ERG-DNA inh: qHTS for Small Molecule Inhibitors of the ERG Ets/DNA interaction | Transcriptional regulator ERG (Homo sapiens), P11308 | fluorescence polarization, His-ERG Ets domain / labelled DNA | Potency, µM (doses to about 76.9 µM), most hits filed as inhibitors | 370,000 tested, 0.028% active; active means well fitted inhibition curve with a large enough effect in the polarisation, with a control signal flat; inconclusive means small, poorly fitted or top-dose-only effect, or effect the other way, or a change in a side signal; inactive means no such curve, though single readings can be large or run the other way; the % refers to the polarisation;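 further: polarization taken with two DNA probes labelled with fluorescein and Texas red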
# Target sequence (P11308 whole entry, looked up, the tested form may be a part): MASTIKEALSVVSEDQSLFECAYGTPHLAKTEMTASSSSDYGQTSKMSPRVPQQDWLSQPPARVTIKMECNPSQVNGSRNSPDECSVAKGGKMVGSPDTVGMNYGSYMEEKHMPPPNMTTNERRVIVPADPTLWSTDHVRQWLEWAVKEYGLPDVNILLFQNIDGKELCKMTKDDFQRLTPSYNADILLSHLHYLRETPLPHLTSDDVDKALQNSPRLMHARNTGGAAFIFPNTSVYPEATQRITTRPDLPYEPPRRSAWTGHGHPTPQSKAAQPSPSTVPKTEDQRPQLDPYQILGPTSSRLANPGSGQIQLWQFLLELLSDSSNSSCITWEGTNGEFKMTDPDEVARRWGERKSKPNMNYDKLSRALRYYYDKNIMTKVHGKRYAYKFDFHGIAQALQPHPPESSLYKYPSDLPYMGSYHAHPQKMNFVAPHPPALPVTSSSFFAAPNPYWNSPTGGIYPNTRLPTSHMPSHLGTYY
#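 His-tagged ERG Ets domain (1 uM in the protein solution; 300mM KCl, 50mM Tris-HCl, 1mM EDTA, 1mM DTT, pH 7.5) received compound, then a probe mix of 5 nM fluorescein-DNA and 100nM Texas-615-DNA. Fluorescence polarization was read for both dyes.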
# EPAC1 agonist: qHTS for Agonist of cAMP-regulated guanine nucleotide exchange factor 3 (EPAC1): primary screen. Rap guanine nucleotide exchange factor 3 (Homo sapiens), O95398. EPAC1 agonist qHTS, biochemical assay; response scale: 100% = response to 6.5 mM cAMP. Potency, µM (series often up to 154 µM), actives largely listed as activators. 360,000 tested, 0.073% active. AID 720707, 2013; further: nearly all actives have a fitted effect of over 60% in size
#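 Read-out is the fluorescence drop as BODIPY-GDP leaves Rap1B (480 nm excitation, 540 nm emission), recorded every 5 minutes over 30 minutes. Reactions held 100 nM EPAC1, 250 nM Rap1B–BODIPY-GDP and 50 uM GDP, with 6.5 mM cAMP setting full activation.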
# EPAC1 antag: qHTS for Antagonist of cAMP-regulated guanine nucleotide exchange factor 3 (EPAC1): primary screen | Rap guanine nucleotide exchange factor 3 (Homo sapiens), O95398 | EPAC1 GEF assay, Rap1b-BODIPY-GDP exchange fluorescence | Potency, µM (highest dose often 115 µM), actives largely listed as inhibitors | 360,000 tested, 0.14% active; further: nearly all actives have a fitted effect of over 50% in size
# EPAC2 agonist: qHTS for Agonist of cAMP-regulated guanine nucleotide exchange factor 4 (EPAC2): primary screen | 360,000 tested, 0.079% active | AID 720711, 2013 | Potency, µM (series often up to 154 µM), most hits filed as activators | EPAC2 activation, biochemical qHTS; response scale: 100% = 6.5 mM cAMP response; further: nearly all actives have a fitted effect of over 50% in size
#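 Setup: EPAC2 100 nM, labeled Rap1B complex 250 nM, free GDP 50 uM. Compound titrations pinned in, brief spin, 5 min room temperature incubation. Kinetic fluorescence read over 30 min, normalized to 6.5 mM cAMP.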
# EPAC2 antag: qHTS for Antagonist of cAMP-regulated guanine nucleotide exchange factor 2 (EPAC2): primary screen. AID 720708, 2013. Rap guanine nucleotide exchange factor 4 (Homo sapiens), Q8WZA2. 360,000 tested, 0.18% active. EPAC2 GEF exchange of Rap1B-BODIPY-GDP, fluorescence. Potency, µM (series often up to 114 µM), most hits filed as inhibitors; further: nearly all actives have a fitted effect of over 45% in size
# Numbers stand for hits; i = inactive; ? = inconclusive; nt = not tested or not shown; ! = repeats disagree. Shown are actives, neighbours in structure and some others; about 0.54% of the full set was active somewhere. Unless noted, the call rests on the fitted dose curve; in most records, active means well fitted curve in the direction sought with a large enough effect; inconclusive means small, poorly fitted or top-dose-only effect, or another doubt; inactive means no such curve, though single readings can be large; an effect the other way counts as inactive or inconclusive.
SMILES,TDP1 inh,ERG-DNA inh,EPAC1 agonist,EPAC1 antag,EPAC2 agonist,EPAC2 antag
CC(C)C(=O)Nc1nc2c(ncn2[C@H]2CC(O)[C@@H](CO)O2)c(=O)[nH]1 (some centres not stated),i,nt,nt,nt,nt,nt
COc1cc(NC(=S)NCCC(c2ccccc2)c2ccccc2)cc(OC)c1,i,i,89µM,i,i,i
COc1ccc(C(=O)Nc2nc(-c3ccc([N+](=O)[O-])cc3)c(-c3ccc(OC)cc3)s2)cc1,i,i,112µM,i,100µM,i
O=C1c2cccc3c(O)ccc(c23)C(=O)N1Cc1ccco1,nt,?,56.2µM,i,100µM,i
CN(C)CC(O)Cn1c2ccc(Br)cc2c2cc(Br)ccc21 (configuration not stated),i,nt,nt,nt,nt,nt
CC(=O)Nc1ccc(S(=O)(=O)N2CCN(C(=O)C3COc4ccccc4O3)CC2)cc1 (configuration not stated),i,i,i,i,i,i
COc1cc(CNc2ccc(O)cc2)cc(Br)c1OCc1ccccc1F,i,i,i,28µM,i,?
C#CCOCCOCCOCCNc1nc(N2CCN(C(=O)CCCCCCCCCCNC(=O)[C@@H](CCSC)n3cc(CCO)nn3)CC2)nc(N2CCN(C(=O)CCCCCCCCCCNC(=O)[C@H]([C@@H](C)CC)n3cc(CCCCCN)nn3)CC2)n1,i,i,?,44.7µM,?,?
C=CCCCN(Cc1ccccc1)S(=O)(=O)c1ccccc1Br,40µM,i,i,i,i,?
CC(=O)Nc1cccc(S(=O)(=O)Nc2ccc(C)c(C)c2)c1,i,nt,nt,nt,nt,nt
NC(=S)N=Nc1c(O)cc(O)c2[nH]c(=O)ccc12,nt,nt,i,50.1µM,i,i
Nc1ncc(Br)cc1S(=O)(=O)Nc1cc(C(F)(F)F)cc(C(F)(F)F)c1,i,i,i,?,i,16µM
CCOC(=O)c1ccc(OCCOc2cccc(C)c2)cc1,50µM,i,i,i,i,i
Cc1ccc(NS(=O)(=O)c2cc3c(cc2-c2ccco2)NC(=O)CO3)cc1C,i,nt,nt,nt,nt,nt
NNC(=O)c1ccc(CSc2n[nH]c(=O)[nH]c2=O)cc1,45µM,i,i,i,i,i
COc1cc(NC(=O)C(OC(=O)CNC(=O)c2ccccc2)c2ccccc2)cc(OC)c1 (configuration not stated),i,nt,nt,nt,nt,nt
Cc1ccc(C)c(-n2c3nc(=O)[nH]c(=O)c-3cc3cc([N+](=O)[O-])ccc32)c1,i,i,i,56µM,i,i
COc1ccc(-c2sc(N)nc2-c2ccccc2)cc1,i,nt,nt,nt,nt,nt
COc1ccc(CN(Cc2ccccc2)C(=O)c2ccc(OC)cc2O)cc1,i,nt,nt,nt,nt,nt
COc1ccccc1-n1c(=O)c(C#N)c(-c2ccc([N+](=O)[O-])cc2)c2cc(C(=O)c3cc(F)ccc3O)cnc21,i,11µM,i,i,i,i
Nc1c(C(=O)NCC2CCCO2)sc2nc3c(c(-c4ccco4)c12)CC/C3=C\c1ccco1 (configuration not stated),?,i,i,20µM,i,i
N#Cc1cccc(NS(=O)(=O)c2ccc3c(c2)CCC(=O)N3)c1,i,nt,nt,nt,nt,nt
COc1ccc(C2c3ccccc3Oc3ncn(CCN4CCOCC4)c(=N)c32)cc1OC (configuration not stated),i,nt,nt,nt,nt,nt
O=c1cc(CSc2ccc(Cl)cc2)[nH]c2[nH]n(-c3ccccc3)c(=O)c12,nt,i,i,?,i,i
N#CC(C#N)=C1C=C2C=C(N3CCOCC3)CCC2CC1 (configuration not stated),i,i,?,i,56µM,i
SMILES,TDP1 inh,ERG-DNA inh,EPAC1 agonist,EPAC1 antag,EPAC2 agonist,EPAC2 antag
COc1cc(CNCc2ccncc2)cc(Br)c1OCc1ccccc1F,i,i,i,i,i,i
COc1cc(/C=C2\SC(=S)N(NS(=O)(=O)c3ccc(C)cc3)C2=O)ccc1O,i,i,i,?,i,?
O=C1C(=C(I)I)c2ccccc2-c2ccccc21,nt,i,i,25.1µM,?,?
O=C(CSc1nc2ccccc2o1)N/N=C/c1ccc(O)c(O)c1,nt,i,i,50.1µM,i,i
O=C1C=C(c2ccccc2)C(c2ccccc2)C1 (configuration not stated),nt,i,i,i,i,35µM
Cc1ccc(S(=O)(=O)NN2C(=O)/C(=C/c3cccc(F)c3)SC2=S)cc1,nt,i,i,?,i,32µM
COc1ccc(-c2[nH][nH]c(=O)c2NC(=O)c2ccccn2)cc1,nt,nt,i,i,i,i
OC[C@@H]1[C@@H](c2ccc(Cl)cc2)C(c2cccc(Cl)c2)=NN1c1ccccc1,40µM!,i,i,i,i,i
O=C(CNC(=O)C1CCCC1)OC(C(=O)Nc1cc(C(F)(F)F)ccc1Cl)c1ccccc1 (configuration not stated),i,nt,nt,nt,nt,nt
COc1ccccc1/C=C/C=C1\Oc2c(ccc(O)c2CN2CCN(CCO)CC2)C1=O,i,i,100µM,i,?,i
Cc1nn(C)c2ncc(C(=O)c3cc(F)ccc3O)cc12,i,i,i,i,i,i
O=C1OC(c2ccccc2)(c2ccccc2)N2CCN(C(=O)NCc3ccc(F)cc3)CC12 (configuration not stated),i,nt,nt,nt,nt,nt
COc1cnc(-c2ccccn2)nc1Oc1cccc(Cl)c1,i,i,i,i,i,?
Cc1cc2c(s1)c1cnn(Cc3ccc(F)c(F)c3F)c(=O)c1n2C,i,nt,nt,nt,nt,nt
N[C@@H](C(=O)O)c1ccc(C(=O)O)c(C(=O)O)c1,40µM!,nt,nt,nt,nt,nt
Cc1cc2ccccn2c1C(=O)c1ccccc1Br,i,i,i,i,i,13µM
CC(C)(C)OC(=O)CC(=O)NNC(=O)c1cc2ccccc2[nH]1,i,nt,nt,nt,nt,nt
Cc1ccc(-c2csc(NC(=O)C3CC(=O)N(c4ccc5c(c4)OCCO5)C3)n2)o1 (configuration not stated),i,nt,nt,nt,nt,nt
c1coc(-c2nc(-c3ccco3)c(-c3ccco3)nc2-c2ccco2)c1,3.16µM,i,i,?,i,i
O=C(O)c1ccc(N/N=C/c2ccc(-c3ccccc3Cl)o2)cc1,i,i,i,i,i,40µM
COc1cc2c(cc1OC)C(=O)C(c1ccc3c(c1)OCO3)CC2 (configuration not stated),nt,nt,i,i,i,i
O=Cc1ccc(-c2cccc(C(=O)O)c2)o1,45µM,i,i,i,i,i
O=C(N/N=C/c1sc(=O)n(Cc2ccc(Br)cc2)c1Cl)c1ccco1,39.8µM,i,i,i,i,i
Cc1ccc(-c2c3c([nH]c(=S)c2C#N)CCCC3)o1,32µM,i,i,?,i,i
COc1ccc(CCn2c(=N)c(S(=O)(=O)c3ccc(C)cc3)cc3c(=O)n4ccccc4nc32)cc1,i,i,i,i,i,89µM
